Drawing on ChEMBL document CHEMBL3433997, “St. Jude Leishmania screening dataset” (2016), this text covers inhibition for 40 compounds.

The assay deals with Solute carrier family 2, facilitated glucose transporter member 1 (Homo sapiens) (UniProt P11166). As to the kind of experiment: ST_JUDE_LEISH: Cytotoxicity at 2uM final concentration against transgenic Leishmania Mexicana promastigotes LmGLUT1 that are glucose transport deficient and complemented with the human glucose transporter GLUT1. Activity is measured by DNA content using SYBR green in vitro. The class given is functional.
Chain of Solute carrier family 2, facilitated glucose transporter member 1 (Homo sapiens) (P11166 whole entry): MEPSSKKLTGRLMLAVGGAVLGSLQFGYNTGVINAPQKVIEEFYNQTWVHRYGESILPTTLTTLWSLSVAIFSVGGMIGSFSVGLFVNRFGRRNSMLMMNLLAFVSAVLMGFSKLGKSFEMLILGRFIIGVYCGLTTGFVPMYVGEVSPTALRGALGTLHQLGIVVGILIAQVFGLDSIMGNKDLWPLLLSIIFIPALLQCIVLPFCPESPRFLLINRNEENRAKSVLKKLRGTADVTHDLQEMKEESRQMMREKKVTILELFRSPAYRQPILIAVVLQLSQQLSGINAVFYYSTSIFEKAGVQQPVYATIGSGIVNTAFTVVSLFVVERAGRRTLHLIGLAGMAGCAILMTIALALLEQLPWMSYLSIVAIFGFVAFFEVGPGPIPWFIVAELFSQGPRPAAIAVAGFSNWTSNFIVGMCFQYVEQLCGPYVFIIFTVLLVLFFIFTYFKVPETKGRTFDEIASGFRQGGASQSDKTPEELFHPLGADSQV
The inhibition is the relative decrease from the control value, in per cent. Regarding `CCCc1cc(OC)c(CC2c3cc(O)c(C)cc3CCN2C)cc1OC` (stereo not given), the inhibition was -2.27%.

Regarding `Cc1cc(C2CCN(CCCCNC(=O)c3ccc(NC(=O)c4ccc(Cl)cc4)cc3)CC2)c(C)cc1OC(C)C`, the inhibition is -1.59%.

As for `Clc1ncnc2scc(-c3ccc(Br)cc3)c12`, the inhibition was determined as 7.74%.

For the compound `O=C(c1ccc(Cl)cc1)C1CCN(CCCOc2ccc3c(c2)CCNCC3)CC1`, the inhibition turned out to be 1.04%.

Consider `CC1CN(c2cc(=O)n(Cc3ccc(NC(=O)Nc4ccc(-c5ccccc5)cc4)cc3)cn2)CC(C)N1` (stereo not given), for which the inhibition was determined as 1.33%.

As to `Fc1ccc(-c2nc(NCc3cccc(C(F)(F)F)c3)nn2-c2cccc(C(F)(F)F)c2)cc1C(F)(F)F`, the inhibition worked out at 1.81%.

On to `O=C(NCCCc1ccccc1)c1csc(C2CCCN(C(=O)c3ccc(O)c(-c4cccc5ccccc45)c3)C2)n1` (stereo not given), for which the inhibition amounted to 0.14%.

Consider `CN1CCCC(CN2CCN(Cc3cccc(-c4ccc(-c5nc6cc(C(F)(F)F)ccc6[nH]5)cc4)c3)CC2)C1` (stereo not given), for which the inhibition worked out at 1.06%.

As to `COc1cc(CCCOc2c(N)nc(N)nc2N)cc(OC)c1OC`, the inhibition was 4.82%.

As for `COc1ccc(Cl)cc1-c1nc(C(=O)NCCN2CCCCC2)c(C(C)C)s1`, the inhibition is -3.64%.

In the case of `CC(Nc1cc(-c2ccccn2)nc(-c2ccccn2)n1)c1ccccc1` (stereo not given), the inhibition turned out to be 23.4%.

`Cc1cc(Cl)c(S(=O)(=O)N(C)c2ccccc2)cc1OCC(=O)NC1CCCCC1`: the inhibition is 1.65%.

As to `CN(C)CCN(C)Cc1cccc(-c2ccc3c(Nc4ccc(F)cc4Cl)ccnc3c2)c1`, the inhibition came to 1.88%.

Turning to `O=C(COc1ccccc1)Nn1cnc2ccccc21`, the inhibition came out at 3.76%.

On to `OC(CNCc1ccccc1Oc1ccccc1)c1cc(Br)cs1` (stereo not given), for which the inhibition is 4.37%.

Turning to `O=S(=O)(NCCN1CCCC1)c1ccc(-c2ccc(CNC3Cc4ccccc4C3)cc2)cc1F`, the inhibition worked out at 6.55%.

For `OCC1CCCCN1Cc1cccc(-c2cccc(-c3nc4ccccc4[nH]3)c2)c1` (stereo not given), the inhibition came out at 6.6%.

Regarding `CCOC(=O)c1cn(CC)c2cc(OCc3ccccc3)ccc2c1=O`, the inhibition was 0.45%.

For the compound `COc1ccc(Nc2nccc(NCC(O)c3cccc(C(F)(F)F)c3)n2)cc1` (stereo not given), the inhibition came out at 1.24%.

As for `O=C1Nc2cccc3c2C1(CCCCN1CCC(c2c(-c4ccccc4)[nH]c4ccccc24)CC1)CCC3` (stereo not given), the inhibition came to 3.04%.

`N#CC(c1ccc(Br)cc1)c1ccc2c(C(F)(F)F)cc(C(F)(F)F)nc2n1` (stereo not given): the inhibition amounted to 4.94%.

For the compound `O=C(Cn1c(CCc2cccc(F)c2F)cc(=O)c2ccccc21)N(CCN1CCCCC1)Cc1ccc(-c2ccc(C(F)(F)F)cc2)cc1`, the inhibition was 6.77%.

With `CC1(C)CCCN(c2ncc(-c3cccc(CNCc4ccccc4O)c3)cn2)C1`, the inhibition amounted to 2.91%.

`Oc1ccc(CCNc2nc(NCCCOc3cccc(CN4CCCCC4)c3Cl)nc(N3CCNCC3)n2)cc1`: the inhibition was 3.62%.

For the compound `CN(C)CCCNCCS(=O)(=O)c1cccc(Nc2ccc(-c3cccc(N(C)C)c3)cn2)c1`, the inhibition came out at 1.72%.

Take `CC1CCCN(c2ccc(NC(=O)c3cccs3)cc2[N+](=O)[O-])C1` (stereo not given): the inhibition was found to be 1.22%.

Turning to `CO/C(=C\C=C\c1cc2cc(Cl)c(Cl)cc2[nH]1)C(=O)NCCCN1CCC(c2ccccc2)CC1`, the inhibition was determined as 2.73%.

For `COc1ccc2[nH]c(C)cc(=NN=Cc3ccccc3)c2c1`, the inhibition was -2.87%.

Consider `COc1ccc(NC(=O)NC2CCN(CCCOc3ccnc4cc(Cl)ccc34)C2)cc1OC` (stereo not given), for which the inhibition is -0.88%.

For `C[C@H](Cc1ccc(C[C@@H](C)NCC(O)c2cc(Cl)c(N)c(Cl)c2)cc1)NCC(O)c1cc(Cl)c(N)c(Cl)c1` (stereo not given in full), the inhibition is 0.36%.

In the case of `O=C(NCc1cccc(F)c1)Nc1ccc(-c2ccc(-c3nc4cc(C(F)(F)F)ccc4[nH]3)cc2)cc1`, the inhibition was determined as 0.8%.

With `COc1cc2nccc(Nc3ccc(OCc4ccc(NC(C)=O)cc4)cc3)c2cc1OC`, the inhibition was 5.38%.

Regarding `CCOc1ccc(-c2nonc2NC(=O)c2ccccc2F)cc1OCC`, the inhibition is -0.17%.

As to `OC(CNC1CCCCC1)Cn1c2ccc(I)cc2c2cc(I)ccc21` (stereo not given), the inhibition amounted to 0.77%.

For `C=CCOc1ccc(-c2c(C)[nH]c(C)c(Br)c2=O)cc1`, the inhibition was 2.12%.

For the compound `C[C@@H]([C@@H](CCCc1ccc(Cl)cc1)C(=O)N[C@H](C(=O)Nc1cccnc1)C(C)(C)C)N(O)C=O`, the inhibition turned out to be 1.13%.

Consider `N#Cc1cccc(/C=C/C(=O)NC2CCC(CCN3CCc4ccc(-c5cnccn5)cc4CC3)CC2)c1` (stereo not given), for which the inhibition was found to be 7.94%.

`CCN(CC)CCOc1ccc(C(O)(C#CC(O)(c2ccc(OCCN(CC)CC)cc2)c2ccc([N+](=O)[O-])cc2)c2ccc([N+](=O)[O-])cc2)cc1` (stereo not given): the inhibition came out at 61%.

In the case of `CC(C)(C)c1ccc(NC(=O)c2cccc(CN3CCCN(Cc4ccc(F)cc4)CC3)c2)cc1`, the inhibition is 3%.

As for `Nc1c2c(nc3ccc(C(=O)Nc4ccccc4)cc13)CCCC2`, the inhibition was 4.09%.
